Compound activity as filed in PubChem BioAssay.
C diff HTS = C. difficile growth inhibition; actives 0.25% (n = 86,000); Clostridium difficile clinical isolate growth, OD600, 24 h; stronger effect = lower value; growth activity, negative = inhibition, % at 16 µg/mL (by protocol); AID 1259249;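 active = mean growth activity at or below -80% and every replicate also at or below -80%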
Pf Dd2 inh = P. falciparum Dd2 growth inhibition | SYBR Green, 72 h; stronger effect = lower value | activity change, % at 10 µM | actives 2.3% (n = 94,000); in the data active = activity change below about -80%
Large screens that a line does not name were inactive; ! = not confirmed by another sample. A selection: hits, their analogues and other compounds. The true share with any hit is near 2.4%.

C[C@@H]1CN([C@@H](C)CO)C(=O)c2cc(NC(=O)C3CCCCC3)ccc2O[C@@H](C)CCCCO[C@@H]1CN(C)S(=O)(=O)c1ccc(F)cc1	Pf Dd2 inh -81.8
C[C@H](CO)N1C[C@H](C)[C@@H](CN(C)C(=O)Cc2ccccc2)OCCCC[C@H](C)Oc2ccc(N(C)C)cc2C1=O	none
Cc1ccc(S(=O)(=O)N(C)C[C@@H]2OCCCC[C@H](C)Oc3ccc(NC(=O)Nc4ccc(F)cc4)cc3C(=O)N([C@H](C)CO)C[C@H]2C)cc1	Pf Dd2 inh -81.7 (no result: C diff HTS)
Cc1ccc(S(=O)(=O)Nc2ccc3c(c2)C(=O)N([C@H](C)CO)C[C@@H](C)[C@H](CN(C)C(=O)Nc2cccc4ccccc24)O3)cc1	none
C[C@H](CO)N1C[C@H](C)[C@@H](CN(C)CC2CCCCC2)Oc2ccc(NC(=O)Nc3ccc(F)cc3)cc2CC1=O	Pf Dd2 inh -90
O=C(c1ccc(F)cc1)N1CC(=O)N2[C@H](CO)[C@@H](c3ccc(C#CC4CC4)cc3)[C@@H]2C1	none
CCS(=O)(=O)N1CC2(CN(Cc3ccccc3F)[C@H](CO)c3[nH]c4cc(OC)ccc4c32)C1	Pf Dd2 inh -82
O=C(C[C@@H]1C[C@@H]2c3cc(NC(=O)Nc4ccc(C(F)(F)F)cc4)ccc3O[C@@H]2[C@H](CO)O1)NC1CCCCC1	none
Cc1ccc(S(=O)(=O)N(C)C[C@H]2OCCCC[C@H](C)Oc3ccc(NC(=O)Nc4cccc5ccccc45)cc3C(=O)N([C@H](C)CO)C[C@H]2C)cc1	none
C[C@H]1CN([C@@H](C)CO)C(=O)c2ccccc2-c2ccccc2CO[C@H]1CN(C)S(=O)(=O)c1ccc(Cl)cc1	Pf Dd2 inh -82.8
CNC(=O)C[C@H]1CC[C@H]2[C@@H](COC[C@H](O)CN2S(=O)(=O)c2ccc(Oc3ccccc3)cc2)O1	none
C[C@@H]1CN([C@@H](C)CO)C(=O)c2cc(NC(=O)Nc3ccc(C(F)(F)F)cc3)ccc2O[C@@H](C)CCCCO[C@H]1CN(C)CC1CCCCC1	C diff HTS -107
C[C@H]1CN([C@@H](C)CO)C(=O)c2cccc(NC(=O)C3CCCCC3)c2O[C@H]1CN(C)S(=O)(=O)c1ccc(F)cc1	none
COc1ccc2c3c([nH]c2c1)[C@H](CO)N(Cc1ccccc1)CC31CN(CC2CC2)C1	none
COc1ccc2c3c([nH]c2c1)[C@@H](CO)N(Cc1ccccc1F)CC31CN(CC2CC2)C1	none
Cc1ccc(S(=O)(=O)N(C)C[C@@H]2OCCCC[C@@H](C)Oc3ccc(NC(=O)Nc4ccc(F)cc4)cc3C(=O)N([C@@H](C)CO)C[C@H]2C)cc1	none (no result: C diff HTS)
C[C@H](CO)N1C[C@H](C)[C@H](CN(C)C(=O)Nc2ccc(C(F)(F)F)cc2)Oc2ccc(NC(=O)Nc3cccc4ccccc34)cc2C1=O	Pf Dd2 inh -83
C[C@H]1CN([C@@H](C)CO)C(=O)c2cccc(NC(=O)c3nc4ccccc4s3)c2O[C@@H]1CN(C)Cc1ccc(C(=O)O)cc1	none
C[C@H]1CN([C@@H](C)CO)C(=O)Cc2cc(NC(=O)Nc3cccc4ccccc34)ccc2O[C@@H]1CN(C)CC1CC1	none
C/C=C/c1ccc(C2[C@@H]3CN(C(=O)Nc4ccc(F)cc4)C[C@H]2N3)cc1 (some centres not stated)	none
COCCNC(=O)C[C@H]1C[C@H]2c3cc(NC(=O)CC4CC4)ccc3O[C@H]2[C@@H](CO)O1	none
C[C@H](CO)N1C[C@H](C)[C@H](CN(C)CC2CC2)Oc2ccc(NC(=O)Cn3cnnn3)cc2CC1=O	none
C[C@H]1CCCCO[C@@H](CN(C)CC2CCCCC2)[C@@H](C)CN([C@@H](C)CO)C(=O)c2cc(NC(=O)CCCN(C)C)ccc2O1	Pf Dd2 inh -88.6
C[C@@H]1CCCCO[C@H](CN(C)C(=O)Nc2ccc(F)cc2)[C@@H](C)CN([C@H](C)CO)C(=O)c2cc(NC(=O)Nc3ccc(C(F)(F)F)cc3)ccc2O1	none
CCC(=O)NC[C@@H]1[C@H](c2ccc(C3=CCCC3)cc2)[C@H](CO)N1C(=O)C1CC1	none
C/C=C/c1cnc2c(c1)C(=O)N([C@H](C)CO)C[C@@H](C)[C@H](CN(C)C(=O)c1ccc3c(c1)OCO3)O2	none
O=C(NCCN1CCCCC1)[C@H]1N[C@H]2c3ccc(-c4ccncc4)c(=O)n3C[C@H]2[C@@H]1CO	none
C[C@@H]1CCCCO[C@H](CN(C)S(=O)(=O)c2ccc(F)cc2)[C@H](C)CN([C@@H](C)CO)C(=O)c2cc(NC(=O)Nc3ccc(C(F)(F)F)cc3)ccc2O1	Pf Dd2 inh -85.8 (no result: C diff HTS)
C[C@@H]1CCCCO[C@H](CN(C)Cc2ccc(Cl)c(Cl)c2)[C@@H](C)CN([C@@H](C)CO)C(=O)c2cc(NC(=O)CCC(F)(F)F)ccc2O1	Pf Dd2 inh -94.8
Cc1cc(C(=O)Nc2cccc3c2O[C@@H](CN(C)C(=O)Nc2c(C)noc2C)[C@H](C)CN([C@H](C)CO)C3=O)n(C)n1	none (no result: C diff HTS)
